“And” between values parts separate entries of the source, which are not always exact repeats. Equal entries are not always repeated. Among all 5,500 compounds or so, about 2,000 (36%) were called active. Inconclusive results (about 18%) are left out. Rule as the data show it: active = normalized growth mostly below about 0.91 (no sharp cut-off); inconclusive = no clear call, values can overlap the other calls; inactive = mostly above about 0.92. Some of the results follow.
Experiment: chemical genetic growth profiling, strain panel (AID 1159580);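 also: tested at 20 µM; growth read once vehicle control cultures reached saturation at 30 °C; 1 = growth at the plate median or of vehicle wells; lower values mean less growth of the strain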
Settings: growth OD

Measured: normalized growth

CC(COc1ccccc1)N(CCCl)Cc1ccccc1 (stereo unspecified)
inactive: S. cerevisiae deletion strains, locus YJR075W, strain HOC1, hits give low values 1.02 | S. cerevisiae deletion strains, locus YKL009W, strain mrt4, hits give low values 1.04 | S. cerevisiae deletion strains, locus YKL068W, hits give low values 1.02 | S. cerevisiae deletion strains, locus YKL085W, strain MDH1 (second series), hits give low values 1.01 | S. cerevisiae deletion strains, locus YKL085W, strain MDH1, hits give low values 1.01 | S. cerevisiae deletion strains, locus YKL160W, strain elf1, hits give low values 0.931 | S. cerevisiae deletion strains, locus YKL190W, strain CNB1, hits give low values 1.01 | S. cerevisiae deletion strains, locus YKR001C, strain vps1, hits give low values 0.996 | S. cerevisiae deletion strains, locus YKR026C, strain gcn3, hits give low values 0.985 | S. cerevisiae deletion strains, locus YKR091W, strain srl3, hits give low values 0.978 | S. cerevisiae deletion strains, locus YLL001W, strain dnm1, hits give low values 1.03 | S. cerevisiae deletion strains, locus YLL026W, hits give low values 0.976 | S. cerevisiae deletion strains, locus YLL041C, strain sdh2, hits give low values 0.979 | S. cerevisiae deletion strains, locus YLR039C, strain RIC1, hits give low values 0.939 | S. cerevisiae deletion strains, locus YLR058C, strain SHM2, hits give low values 1.01 | S. cerevisiae deletion strains, locus YLR102C, strain apc9, hits give low values 1.01 | S. cerevisiae deletion strains, locus YLR113W, strain HOG1, hits give low values 0.977 | S. cerevisiae deletion strains, locus YLR221C, strain rsa3, hits give low values 0.995 | S. cerevisiae deletion strains, locus YLR258W, strain gsy2, hits give low values 0.95 | S. cerevisiae deletion strains, locus YLR262C, strain YPT6 (second series), hits give low values 0.897 | S. cerevisiae deletion strains, locus YLR262C, strain YPT6, hits give low values 0.977 | S. cerevisiae deletion strains, locus YLR268W, strain sec22, hits give low values 1.04 | S. cerevisiae deletion strains, locus YLR320W, strain mms22, hits give low values 0.985 | S. cerevisiae deletion strains, locus YLR330W, strain CHS5, hits give low values 1.01 | S. cerevisiae deletion strains, locus YLR342W, strain FKS1 (second series), hits give low values 0.974 | S. cerevisiae deletion strains, locus YLR342W, strain FKS1, hits give low values 0.989 | S. cerevisiae deletion strains, locus YLR357W, strain rsc2, hits give low values 0.969 | S. cerevisiae deletion strains, locus YLR370C, strain arc18, hits give low values 0.963 | S. cerevisiae deletion strains, locus YLR371W, strain rom2, hits give low values 1.02 | S. cerevisiae deletion strains, locus YLR384C, strain iki3, hits give low values 0.999 | S. cerevisiae deletion strains, locus YLR418C, strain cdc73, hits give low values 0.97 | S. cerevisiae deletion strains, locus YML016C, strain PPZ1, hits give low values 1 | S. cerevisiae deletion strains, locus YML032C, strain rad52, hits give low values 1.02 | S. cerevisiae deletion strains, locus YML120C, strain ndi1, hits give low values 1.01 | S. cerevisiae deletion strains, locus YML124C, strain tub3, hits give low values 1.01 | S. cerevisiae deletion strains, locus YMR058W, strain fet3, hits give low values 0.95 | S. cerevisiae deletion strains, locus YMR078C, strain ctf18, hits give low values 1.02 | S. cerevisiae deletion strains, locus YMR125W, strain sto1, hits give low values 0.987 | S. cerevisiae deletion strains, locus YMR129W, hits give low values 0.959 | S. cerevisiae deletion strains, locus YMR205C, strain PFK2, hits give low values 0.969 | S. cerevisiae deletion strains, locus YMR223W, strain ubp8, hits give low values 0.99 | S. cerevisiae deletion strains, locus YMR231W, strain pep5, hits give low values 0.996 | S. cerevisiae deletion strains, locus YMR263W, strain SAP30, hits give low values 1.01 and 0.995 | S. cerevisiae deletion strains, locus YMR307W, strain GAS1, hits give low values 1.01 and 1 | S. cerevisiae deletion strains, locus YNL067W, strain RPL9B, hits give low values 1.03 | S. cerevisiae deletion strains, locus YNL128W, strain TEP1, hits give low values 1.01 | S. cerevisiae deletion strains, locus YNL153C, strain GIM3, hits give low values 1.02 | S. cerevisiae deletion strains, locus YNL175C, strain NOP13, hits give low values 0.996 | S. cerevisiae deletion strains, locus YNL183C, strain NPR1, hits give low values 0.919 | S. cerevisiae deletion strains, locus YNL197C, strain WHI3, hits give low values 1.01 | S. cerevisiae deletion strains, locus YNL209W, strain ssb2, hits give low values 0.953 | S. cerevisiae deletion strains, locus YNL224C, strain SQS1, hits give low values 0.984 | S. cerevisiae deletion strains, locus YNL233W, strain BNI4, hits give low values 1.01 | S. cerevisiae deletion strains, locus YNL248C, strain rpa49, hits give low values 0.894 | S. cerevisiae deletion strains, locus YNL250W, strain rad50, hits give low values 1 | S. cerevisiae deletion strains, locus YNL271C, strain bni1, hits give low values 1.01 | S. cerevisiae deletion strains, locus YNL298W, strain CLA4, hits give low values 1 | S. cerevisiae deletion strains, locus YNL307C, strain MCK1, hits give low values 1 | S. cerevisiae deletion strains, locus YNL322C, strain KRE1 (second series), hits give low values 0.923 | S. cerevisiae deletion strains, locus YNL322C, strain KRE1, hits give low values 1.01 | S. cerevisiae deletion strains, locus YNR049C, strain mso1, hits give low values 0.975 | S. cerevisiae deletion strains, locus YNR052C, strain pop2, hits give low values 1.01 | S. cerevisiae deletion strains, locus YOL006C, strain TOP1, hits give low values 1.07 | S. cerevisiae deletion strains, locus YOL012C, strain htz1 0.857 | S. cerevisiae deletion strains, locus YOL147C, strain pex11, hits give low values 1.01 | S. cerevisiae deletion strains, locus YOR001W, strain rrp6, hits give low values 0.996 | S. cerevisiae deletion strains, locus YOR061W, strain CKA2, hits give low values 1.01 | S. cerevisiae deletion strains, locus YOR069W, strain VPS5, hits give low values 1.01 | S. cerevisiae deletion strains, locus YOR070C, strain gyp1, hits give low values 0.979 | S. cerevisiae deletion strains, locus YOR080W, strain dia2, hits give low values 0.995 | S. cerevisiae deletion strains, locus YOR083W, strain WHI5 (second series), hits give low values 0.987 | S. cerevisiae deletion strains, locus YOR083W, strain WHI5, hits give low values 0.9 | S. cerevisiae deletion strains, locus YOR106W, strain vam3, hits give low values 0.89 | S. cerevisiae deletion strains, locus YOR136W, strain idh2, hits give low values 1 | S. cerevisiae deletion strains, locus YOR144C, strain elg1, hits give low values 1.02 | S. cerevisiae deletion strains, locus YOR184W, strain ser1, hits give low values 0.954 | S. cerevisiae deletion strains, locus YOR231W, strain MKK1, hits give low values 0.99 | S. cerevisiae deletion strains, locus YOR265W, strain rbl2, hits give low values 0.997 | S. cerevisiae deletion strains, locus YOR270C, strain vph1, hits give low values 0.838 | S. cerevisiae deletion strains, locus YOR290C, strain snf2, hits give low values 0.898 | S. cerevisiae deletion strains, locus YOR316C, strain cot1, hits give low values 1.02 | S. cerevisiae deletion strains, locus YPL051W, strain arl3, hits give low values 0.916 | S. cerevisiae deletion strains, locus YPL055C, strain LGE1, hits give low values 1 | S. cerevisiae deletion strains, locus YPL078C, strain atp4, hits give low values 0.926 | S. cerevisiae deletion strains, locus YPL106C, strain sse1, hits give low values 0.949 | S. cerevisiae deletion strains, locus YPL240C, strain hsp82, hits give low values 0.991 | S. cerevisiae deletion strains, locus YPL241C, strain CIN2, hits give low values 1 | S. cerevisiae deletion strains, locus YPL256C, strain CLN2, hits give low values 0.981 | S. cerevisiae deletion strains, locus YPR119W, strain clb2, hits give low values 1.02 | S. cerevisiae deletion strains, locus YPR141C, strain kar3, hits give low values 1.01 | S. cerevisiae deletion strains, locus YPR163C, strain tif3, hits give low values 1.02 | S. cerevisiae deletion strains, locus YPR167C, strain met16, hits give low values 1.02 | S. cerevisiae deletion strains, strain wtn01, hits give low values 1.03 | S. cerevisiae strains, strain wild type, hits give low values 1
active: S. cerevisiae deletion strains, locus YLR027C, strain aat2, hits give low values 0.924 | S. cerevisiae deletion strains, locus YNL071W, strain lat1, hits give low values 0.918

— PubChem BioAssay AID1159580 (chemical genetic matrix, 2015)
